In the library only some 4.6% were active in any assay of this set; here they are far more common.
D1 antagonist: Antagonist of Human D 1 Dopamine Receptor: qHTS. D(1A) dopamine receptor (Homo sapiens), P21728. HEK293 TREx D1 cells, calcium flux, dopamine EC80; active compounds read low. activity change, negative = inhibition, % at 10 µM. hit rate 3.2% among 360,000. AID 504652, 2011; in the data active = activity change below about -30%; also: % is scaled to controls: 0 for no effect and ±100 for the full control effect
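Using tetracycline-induced force-coupled D1 Hek293 cells and a calcium dye, signals were followed for 180 s after compound, then for 180 s after EC80 dopamine, to detect inhibitors.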
D1 PAM: Potentiators of Human D1 Dopamine Receptor: qHTS. D(1A) dopamine receptor (Homo sapiens), P21728. hit rate 0.036% among 360,000. HEK293 TREx D1 cells, calcium flux, dopamine EC20 potentiation. potentiation, % at 10 µM; in the data active = potentiation above about 30%; also: 0% is about no effect
TRHR agonist: qHTS for Small Molecule Agonists and Allosteric Enhancers of Human TRH Receptor: Primary Screen for Agonists | Thyrotropin-releasing hormone receptor (Homo sapiens), P34981 | TRHR cells, calcium flux fluo-8, FDSS agonist mode | AID 493084, 2011 | hit rate 0.18% among 360,000 | activation, % at 2 µM; also: 0% is about no effect
Target sequence (P34981 whole entry, looked up): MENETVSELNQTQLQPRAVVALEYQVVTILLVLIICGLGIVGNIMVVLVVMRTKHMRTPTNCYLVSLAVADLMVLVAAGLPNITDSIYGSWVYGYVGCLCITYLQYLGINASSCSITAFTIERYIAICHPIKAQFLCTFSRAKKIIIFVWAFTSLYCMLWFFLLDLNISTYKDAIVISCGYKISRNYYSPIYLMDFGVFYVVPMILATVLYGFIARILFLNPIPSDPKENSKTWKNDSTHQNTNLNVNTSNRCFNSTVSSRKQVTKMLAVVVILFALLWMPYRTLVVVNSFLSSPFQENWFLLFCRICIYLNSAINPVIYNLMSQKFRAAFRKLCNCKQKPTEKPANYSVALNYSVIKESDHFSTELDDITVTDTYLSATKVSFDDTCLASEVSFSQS
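Read-out: compound-evoked intracellular calcium rise in TRHR cells, fluo-8 dye, kinetic FDSS fluorescence at 1 s/cycle following a 10-cycle baseline. Cells cultured overnight before dye loading (30 min–1.5 h, RT).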
TRHR enhancer: qHTS for Small Molecule Agonists and Allosteric Enhancers of Human TRH Receptor: Primary Screen for Enhancers; hit rate 0.66% among 360,000; enhancement, % at 2 µM; TRHR cells, fluo-8 calcium fluorescence, EC20 TRH enhancement; in the data active = enhancement above about 30%; also: 0% is about no effect
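Enhancer read-out: after compound pinning and an initial kinetic agonist-mode read, an EC20 of TRH (10 nM final) was injected and fluo-8 calcium signal (Ex 480/Em 530) followed at 1 s/cycle for 100 cycles in TRHR-expressing cells.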
D1 ag: Allosteric Agonists of the Human D1 Dopamine Receptor: qHTS; activation, % at 2 µM; hit rate 1% among 360,000; HEK293 T-REx D1 cells, calcium flux, agonist mode; also: 0% is about no effect
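Inducible HEK293 T-REx D1 cells, force-coupled to calcium signalling, were plated at 4000 cells/well with tetracycline and held overnight at 30 C. After no-wash calcium dye loading, compound-evoked calcium rise over 180 s flagged agonists.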
* marks the source's active call; other numbers are inactive results; . = no result shown. Rule as the data show it, unless noted: active = activation above about 30%; inactive = the rest.

SMILES | D1 antagonist | D1 PAM | TRHR agonist | TRHR enhancer | D1 ag
COCCN(CC(=O)Nc1cccc(C)c1C)C(=O)c1ccc(S(=O)(=O)N2CCOCC2)cc1 | 5 | 1 | 1 | -3 | 0
CCC(=O)Nc1ccc2c(c1)C(=O)c1ccccc1C2=O | -3 | -3 | 0 | 4 | 0
CCCS(=O)(=O)N1CC(=O)N(c2cc(C)cc(C)c2)C(C)(C(=O)NC2CCCCCC2)C1 (configuration not stated) | -31* | 0 | -1 | -4 | -2
COC(=O)c1ccc2[nH]c(CO)c(-c3ccccc3)c2c1 | -9 | -2 | 1 | -1 | 8
CCN1C(=O)/C(=C/N2CCc3ccccc32)SC1=S | -19 | 0 | 1 | 1 | 2
CCCn1c(SCC(N)=O)nnc1-c1ccco1 | -55* | -1 | -1 | 7 | 1
CC(C)NC(=O)NC(=O)COC(=O)c1cc(S(=O)(=O)N2CCCCC2)ccc1N1CCOCC1 | 4 | -1 | -2 | -5 | 3
Cc1cccc(Cn2c(C)c(CNC3CCCCC3)c(C(=O)O)c2C)c1 | 8 | -2 | 0 | 7 | 0
CCCCC(=O)Nc1nc2c(OC)cc([N+](=O)[O-])cc2s1 | -34* | -8 | 0 | -3 | 2
COc1ccc(-c2c(-c3cc(OC)cc(OC)c3)n(C)c3ccc(Br)cc23)cc1 | -20 | 0 | 0 | 6 | 0
COc1ccc(C2=C/C(=C/c3cccnc3)C(=O)O2)cc1OC | -21 | -12 | 45* | 2 | 60*
CC(=O)c1cccc(Nc2ncnc3c2cnn3C)c1 | 0 | 0 | -1 | -1 | -2
O=C1CS(=O)(=O)C2(C(=O)N(Cc3cccc(F)c3)c3ccccc32)N1c1ccccc1 (configuration not stated) | -1 | 2 | -1 | 10 | 5
CCC(C(=O)NCc1ccccc1OC)n1nc(C)n2c(cc3sccc32)c1=O (configuration not stated) | -15 | -4 | 1 | -8 | 2
O=C(COc1ccccc1[N+](=O)[O-])N1CCN(S(=O)(=O)c2ccccc2)CC1 | -95* | -11 | 0 | 3 | 2
Cc1ccc(C)c(CN2C(=O)c3ccccc3S(=O)c3ccc(C(=O)N4CCCCC4)cc32)c1 (configuration not stated) | 8 | 2 | 0 | -4 | 1
CCCc1cc(C(=O)Nc2ccc(C(=O)c3ccccc3)cc2)n(C)n1 | -32* | -12 | 3 | -9 | 14
O=C(c1cccs1)N1CCCc2cc(NS(=O)(=O)c3ccc(Br)cc3)ccc21 | -40* | 0 | 0 | -3 | 1
CCCc1cc(=O)[nH]c(NCc2ccc(Cl)cc2)n1 | 2 | -3 | -1 | 3 | 1
Cc1cc(C)n(C(=O)CNC(=O)c2ccccc2F)n1 | 7 | -1 | 0 | 5 | 1
O=S(=O)(Nc1cccc2ccccc12)c1ccccc1 | -21 | 12 | 1 | 0 | 1
CCCCCCCn1c(=O)c(C(=O)OC)c(N)c2ccccc21 | -16 | -9 | 0 | -7 | 42*
O=C(Nc1cccn(Cc2ccccc2)c1=O)NC1CCCCC1 | 4 | -8 | 0 | -7 | 3
NC(N)=Nc1nc(C2COc3ccccc3O2)cs1 (configuration not stated) | -31* | -9 | 0 | -7 | 10
CSC1=C(C#N)C(c2ccccc2Cl)C2=C(N1)c1ccccc1C2=O (configuration not stated) | -42* | -7 | 0 | 9 | -1
SMILES | D1 antagonist | D1 PAM | TRHR agonist | TRHR enhancer | D1 ag
O=C(Nc1ccc(OCc2ccccc2)cc1)c1cccnc1 | 4 | 2 | 0 | -24 | 61*
O=C(Cc1cccs1)NNC(=S)NCc1ccc(Cl)cc1 | -11 | -3 | 0 | 4 | 1
CCn1c(C)c(C2N3CC4(C)CN2CC(CC)(C3)C4=O)c2ccccc21 (configuration not stated) | 18 | -1 | 0 | 2 | 3
CC(C)COc1ccc(C(=O)Nc2scc(-c3ccc(Br)cc3)c2C(=O)OC(C)C)cc1 | 19 | -2 | 0 | 31* | 0
Cc1nn(CC(=O)NCCc2ccc(Cl)cc2Cl)c(C)c1[N+](=O)[O-] | -8 | -6 | -1 | 10 | 34*
N#CNC(=Nc1cccc(F)c1)SCc1cccc(F)c1 | -32* | -6 | 2 | -4 | 23
COC(=O)c1ccc(N2CCN(C(=O)c3ccccc3)CC2)c(NC(C)=O)c1 | -31* | 3 | 0 | -3 | 1
CCOc1ccc(CCNC(=O)c2cccc(NC3=NC4CS(=O)(=O)CC4S3)c2)cc1OCC (configuration not stated) | -11 | 3 | 0 | 0 | 0
COc1cccc(NC(=O)C(OC(=O)CNC(=O)c2ccccc2)c2ccccc2)c1 (configuration not stated) | 19 | 7 | -3 | 6 | -1
O=C(c1ccc(CS(=O)Cc2ccc(Cl)cc2)o1)N1CCN(c2ccc(F)cc2)CC1 (configuration not stated) | -36* | -9 | -1 | 5 | 17
NC(=O)/C(=C\c1ccccc1)NC(=O)c1ccc(NC(=O)c2ccccc2)cc1 | -4 | -6 | 1 | 18 | 0
CCCCNC(=O)c1ccc2c(SCC(=O)O)c3c(nc2c1)CCCC3 | -24 | -7 | 0 | -6 | 6
COC(=O)c1c(NC(=O)c2ccccc2)sc2c1CC(C)(C)NC2(C)C | -31* | -2 | 0 | -3 | 2
Cc1ccc(Cl)cc1N1CCN(C(=O)C2CCN(Cc3nc(-c4ccc(Cl)cc4)oc3C)CC2)CC1 | 1 | -6 | 0 | 2 | -2
Clc1ccc(-c2cc(COc3ccccc3)on2)cc1 | 11 | 5 | 3 | 14 | 35*
COCCCN(C(=O)c1ccco1)c1nc(-c2cc(OC)ccc2OC)cs1 | -41* | 5 | 0 | -1 | 6
Cc1cc(C)nc(/N=C(\N)Nc2ccc(CC(=O)OC(C)C)cc2)n1 | -50* | 3 | 13 | -8 | 24
CN1CCN(c2ccc(NC(=O)c3ccc(Br)o3)cc2)CC1 | -41* | -10 | 0 | -14 | 4
COc1cc(OC)c(NC(=O)c2ccccc2F)cc1Cl | 12 | 2 | 0 | 2 | 1
CCOc1ccc(NS(=O)(=O)c2ccc(C(=O)NCc3ccncc3)cc2)cc1 | 5 | -10 | 1 | -1 | 12
COc1ccccc1NC(=O)c1c(C)cc(C)nc1SCC(=O)Nc1cccc(C)c1 | -1 | 0 | 3 | -6 | 72*
CC(C)Cc1nc(C(N)=O)c2[nH]c(=O)n(-c3ccc(F)cc3)c2n1 | 6 | -2 | 1 | 11 | 1
CN(C)CCCN(C(=O)CCc1ccccc1)c1nc2ccc(Cl)cc2s1 | -8 | -8 | 7 | 4 | 31*
COc1cccc(CNC(=O)Cc2c(C)c3c(cc(C)c4c(C)coc43)oc2=O)c1 | -5 | 2 | 1 | -2 | 0

Bioassay records as filed in PubChem.
